Reference: the supplement of paper PMC3545927
Some of the results follow. The hit rate among all sequences tested is not known here.

Target: furin, P09958
Assay: furin cleavage Z-score vs untreated control; higher = more cleavage, active = 3.5 or more, inactive = 1 or less, 8 variable residues between constant flanks
Method in brief: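 Abundance of DNA freed from bead-bound 8-mer peptide–cDNA fusions by purified furin was measured as sequencing read counts after PCR adapter tagging. Cutting ran 7.5, 15 or 30 min in 0.01 ml of 50 mM HEPES pH 7.5 with CaCl2 and NaCl at 1:10 enzyme:substrate. The cleavage Z-score expresses these log counts against furin-free reactions after lowess adjustment and median absolute deviation scaling.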

furin, P09958, sequence (P09958 whole entry): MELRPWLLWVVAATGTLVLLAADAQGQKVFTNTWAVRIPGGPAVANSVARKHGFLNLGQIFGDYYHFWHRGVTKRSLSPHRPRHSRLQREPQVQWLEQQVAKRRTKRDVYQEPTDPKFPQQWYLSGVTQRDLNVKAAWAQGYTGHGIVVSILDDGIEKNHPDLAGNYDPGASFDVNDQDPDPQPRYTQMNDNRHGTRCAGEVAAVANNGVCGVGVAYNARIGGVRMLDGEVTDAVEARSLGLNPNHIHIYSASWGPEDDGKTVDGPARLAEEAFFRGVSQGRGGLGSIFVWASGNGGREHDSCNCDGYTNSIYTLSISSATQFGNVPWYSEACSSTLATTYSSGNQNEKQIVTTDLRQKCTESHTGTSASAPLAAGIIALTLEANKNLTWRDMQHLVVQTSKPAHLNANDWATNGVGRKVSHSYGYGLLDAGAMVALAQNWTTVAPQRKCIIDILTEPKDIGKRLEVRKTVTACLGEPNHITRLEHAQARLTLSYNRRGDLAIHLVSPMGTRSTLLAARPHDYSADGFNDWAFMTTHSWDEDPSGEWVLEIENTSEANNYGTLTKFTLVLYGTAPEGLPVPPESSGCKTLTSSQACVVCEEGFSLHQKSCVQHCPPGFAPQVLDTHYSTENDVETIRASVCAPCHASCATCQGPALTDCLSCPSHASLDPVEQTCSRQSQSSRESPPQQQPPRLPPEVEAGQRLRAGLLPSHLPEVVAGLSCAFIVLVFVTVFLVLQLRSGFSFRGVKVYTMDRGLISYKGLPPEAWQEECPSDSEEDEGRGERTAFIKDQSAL

Sequence | furin cleavage Z-score (7.5 min) | furin cleavage Z-score (15 min) | furin cleavage Z-score (30 min)
CATWVLVGGVAGNASASA [HC990] | 0.127 (inactive) | -1.42 (inactive) | 0.528 (inactive)
CAAYAAQGYKAGNASASA [HC782] | -0.0157 (inactive) | -1.07 (inactive) | -0.556 (inactive)
CAREFRIIFDAGNASASA [FS-2002] | -0.0827 (inactive) | -0.962 (inactive) | -0.343 (inactive)
CAPCEPEPDVAGNASASA [HC1241] | -0.464 (inactive) | 0.432 (inactive) | -0.805 (inactive)
CATTPVSGSWAGNASASA [HC43] | -0.371 (inactive) | 0.0296 (inactive) | 0.074 (inactive)
CAEVETSTWVAGNASASA [HC2192] | -0.139 (inactive) | -0.872 (inactive) | -0.676 (inactive)
CAEVVVSTWVAGNASASA [HC123] | 0.0781 (inactive) | -2.67 (inactive) | -0.513 (inactive)
CAPISRRRRHAGNASASA [FS-69] | 10.5 (active) | 12.1 (active) | 10.2 (active)
CAYMNRRRRHAGNASASA [FS-320] | 5.9 (active) | 7.94 (active) | 6.26 (active)
CAETMRRRRHAGNASASA [FS-928] | 10.4 (active) | 11.7 (active) | 10 (active)
CAVALRRRRHAGNASASA [FS-1577] | 11.1 (active) | 12.6 (active) | 9.5 (active)
CAVILLMCAVAGNASASA [HC597] | -0.0828 (inactive) | -1.86 (inactive) | -1.55 (inactive)
CAELITSCSSAGNASASA [HC1551] | -0.448 (inactive) | 0.888 (inactive) | -0.654 (inactive)
CACRASGVLTAGNASASA [HC1510] | -0.191 (inactive) | -0.919 (inactive) | -0.424 (inactive)
CAPVVTSTWVAGNASASA [HC2159] | 0.805 (inactive) | 0.48 (inactive) | 0.275 (inactive)
CAEVFCVQPEAGNASASA [HC1442] | -0.865 (inactive) | -0.957 (inactive) | -0.965 (inactive)
CAMMSRIFRHAGNASASA [FS-1236] | -0.468 (inactive) | -0.194 (inactive) | 1.99
CAMKIRRRRHAGNASASA [FS-275] | 6.27 (active) | 6.38 (active) | 5.11 (active)
CAVACCSMSYAGNASASA [HC2003] | -0.939 (inactive) | 1.22 | 0.305 (inactive)
CARMKREITTAGNASASA [FS-2047] | 9.07 (active) | 9.89 (active) | 7.88 (active)
CARMKRILQRAGNASASA [FS-2720] | 0.0731 (inactive) | 1.31 | 0.696 (inactive)
CARMKRYILHAGNASASA [FS-2222] | 2.82 | 6.82 (active) | 8.57 (active)
CARMKRESLMAGNASASA [FS-3228] | 9.24 (active) | 10.5 (active) | 11.4 (active)
CARKKKEEEMAGNASASA [FS-2264] | -1.03 (inactive) | -1.15 (inactive) | -0.39 (inactive)
CARMKREDLNAGNASASA [FS-2718] | 11.1 (active) | 11.1 (active) | 9.09 (active)
CAEAADAILHAGNASASA [HC268] | 1.3 | -1.15 (inactive) | 0.548 (inactive)
CARMKRVWDRAGNASASA [FS-2722] | 2.92 | -0.324 (inactive) | 0.97 (inactive)
CATTPCTGSWAGNASASA [HC76] | 0.592 (inactive) | 0.698 (inactive) | 0.31 (inactive)
